# An excerpt weighted towards active compounds, which were near 2.4% of everything screened.
# D2 ag-1: activates the human D2 dopamine receptor; DiscoveRx PathHunter D2 beta-arrestin, luminescence, 90 min; 100% = 57 uM dopamine signal; 360,000 compounds, 0.084% hits; AID 624465; activation, % (no concentration beside the values); P14416; in the data active = activation above about 40%; inconclusive = between about 15% and that limit
#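 Agonist mode: compounds alone added to overnight-plated D2 PathHunter cells for 90 min at 37 C, with 57 uM final dopamine (EC100) defining full response. Beta-arrestin recruitment detected by chemiluminescent reagent, read after 1 h at ambient temperature.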
# D2 antag: D2 dopamine receptor (human) antagonism | 340,000 compounds, 2% hits | AID 485344 | P14416 | HEK293 TREx D2 cells, calcium flux, dopamine EC80 | inhibition, % at 10 µM; in the data active = inhibition above about 30%; inactive = below that, where a call was filed; note: 0% is about no effect
#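 Dopamine at EC80 is the agonist stimulus; test compounds precede it by 180 s. Calcium flux read kinetically in a force-coupled, inducible HEK293 T-REx D2 cell line.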
# D2 ag-2: agonists of human D2 dopamine receptor; AID 485358; HEK293 T-REx D2 cells, calcium flux agonist mode; activation, % at 2 µM; 340,000 compounds, 0.53% hits;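 active = activation over 3 SD above normal in the single-dose calcium agonist read, cut at about 30% in these data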; note: 0% is about no effect
#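 Agonism scored from kinetic calcium signal (1 read/sec, 180 s) following compound pin transfer, after a 10 s baseline. Cells: HEK293 Trex line expressing inducible D2 receptor coupled to calcium, dye-loaded after overnight culture at 30 C.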
# D2 PAM-1: positively modulates the human D2 dopamine receptor allosterically | potentiation, % at 10 µM | HEK293 T-REx D2, calcium flux, EC20 dopamine potentiation | P14416 | 340,000 compounds, 0.34% hits;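 active = potentiation over 3 SD above the plate norm, cut at about 30% in these data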; note: 0% is about no effect
#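 Tetracycline-induced HEK293 T-REx cells force-coupled to calcium signalling expressed D2; compounds were pin-added after a 10 s baseline, read kinetically 180 s, then an EC20 dopamine challenge followed with a further 180 s calcium read.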
# D2 PAM-2: potentiates the human D2 dopamine receptor allosterically; P14416; DiscoveRx D2 beta-arrestin cells, luminescence, 90 min; 100% = 57 uM dopamine signal; 360,000 compounds, 0.23% hits; AID 624464; potentiation, % (no concentration beside the values); in the data active = potentiation above about 50%; inconclusive = mostly about 30% to 49%
#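 PathHunter D2 cells, attached overnight at 37 deg C, received compound in DMSO plus dopamine at EC20 (50 nM final) for 90 min at 37 deg C. Beta-arrestin recruitment was read as luminescence after 1 h with detection reagent at ambient temperature.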
# D3 ag: activates human D3 dopamine receptor beta-arrestin recruitment; 2,300 compounds, 4% hits; shares compounds with D2 ag-2; Potency, µM (highest dose often 76.9 µM), inactives show top-dose activation, hits mostly activators; DiscoveRx D3 beta-arrestin cells, luminescence, 90 min; AID 720506;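 note: potency is the fitted concentration of half-maximal effect; 100% = dopamine control response; nearly all actives have a fitted effect of over 70% in size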
# Target sequence (P35462 whole entry, looked up): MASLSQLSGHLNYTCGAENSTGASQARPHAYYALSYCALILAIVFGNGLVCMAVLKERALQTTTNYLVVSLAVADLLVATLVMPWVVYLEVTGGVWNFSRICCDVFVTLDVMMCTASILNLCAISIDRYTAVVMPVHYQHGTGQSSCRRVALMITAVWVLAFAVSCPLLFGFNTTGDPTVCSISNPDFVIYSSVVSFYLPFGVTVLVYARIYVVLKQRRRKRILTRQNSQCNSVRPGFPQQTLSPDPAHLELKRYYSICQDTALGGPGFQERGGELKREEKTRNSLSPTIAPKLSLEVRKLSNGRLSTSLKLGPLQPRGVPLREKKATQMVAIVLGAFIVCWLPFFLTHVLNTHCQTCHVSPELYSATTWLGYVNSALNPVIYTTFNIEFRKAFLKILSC
# D2 ag-3: D2 receptor agonism, beta-arrestin counterscreen | Potency, µM (series often up to 76.9 µM), for the others: at the top dose activation, actives largely listed as activators | AID 720507 | DiscoveRx PathHunter D2 beta-arrestin, luminescence, 90 min; response scale: percent relative to full dopamine signal | 2,300 compounds, 5.9% hits | shares compounds with D2 ag-2; note: potency is the fitted concentration of half-maximal effect; % of control where 0% means no effect; nearly all actives have a fitted effect of over 70% in size
# An asterisk follows results filed as active; ? = inconclusive; . = no result shown; ! = not confirmed by another sample. Unless noted, calls come from the whole dose curve; as a rule, active = well fitted activation curve with a large enough effect; inconclusive = small, poorly fitted or top-dose-only effect; inactive = flat fitted curve, though single readings scatter.
SMILES,D2 ag-1,D2 antag,D2 ag-2,D2 PAM-1,D2 PAM-2,D3 ag,D2 ag-3
COc1ccc(CCC(C)Nc2ccccc2F)cc1 (stereo not given),-1,-18,-1,5,0,.,.
O=C(c1ccc(C(F)(F)F)cc1)C1CCCN(Cc2cccn2-c2ncccn2)C1 (stereo not given),-4,-37,1,-3,-16,.,.
COCCNC(=S)Nc1cc2oc3ccccc3c2cc1OC,2,30*,57*,-19,-12,-4%,17%
O=C(COc1ccc(Cl)cc1)NNC(=O)c1cccnc1,-4,8,0,1,-2,-12%,-3%
O=c1[nH]c(C2CCCN(S(=O)(=O)c3ccc(F)cc3)C2)nc2c1nnn2Cc1ccc(F)cc1 (stereo not given),0,68*,1,-5,-3,4%,-3%
CC(CCc1ccccc1)NCc1cccc2ccccc12 (stereo not given),2,32*,57*,-27,-78,16%,14%
CCCn1c2ccccc2c2cnn(CC(=O)NCCCN3CCN(c4ccccc4)CC3)c(=O)c21,0,88*,22,-25,-32,17%,9%
CCc1ccccc1NC(=O)c1cc(-c2cccc(O)c2)on1,-2,.,.,.,3,-8%,-1%
COc1ccc(CCNC(=O)CSc2cn(Cc3cccc(C)c3)c3ccccc23)cc1OC,-2,-5,58*,-15,-4,-8%,1%
CCOC(=O)c1oc2c(c1C)C(=O)CCC2,0,7,0,-10,-1,-11%,-1%
Cc1c(-n2cc(C(=O)c3cc(F)ccc3O)cc(C#N)c2=O)c(=O)n(-c2ccccc2)n1C,-4,8,1,.,1,.,.
N#CCC(=O)NCCCc1ccccc1,-4,6,41*,-5,-4,-6%,-5%
Cn1c(=O)[nH]c(=O)c2c1nc(N1CCN(CCO)CC1)n2Cc1ccccc1Cl,-5,30*,-1,-3,-1,-13%,-7%
Cc1ccc(C(=O)NCCc2ccc(S(N)(=O)=O)cc2)cc1-n1cnc2cccnc21,.,.,.,0,.,.,.
COC(=O)C1CCN(Cc2cc(=O)oc3cc(C)c(Cl)cc23)CC1,?,20,31*,-8,-3,3.2µM*,24%
NC(=O)c1ccc(NC(=O)CN2CCN(C(=O)c3ccco3)CC2)cc1,12,.,.,.,-1,?,?
Cc1ccc(/C([O-])=C(/C(=S)NCc2ccccc2)[n+]2ccccc2)cc1[N+](=O)[O-],-4,8,31*,-18,-4,-15%,-7%
C=CCn1c(C)nnc1SCC(=O)Nc1ccccc1C(=O)NC1CC1,-3,4,0,4,11,.,.
Cn1c(=O)oc2cc(S(=O)(=O)N3CCC(C(=O)N4CCN(c5ccc(Cl)cc5)CC4)CC3)ccc21,.,.,0,4,.,.,.
Cc1ccc(-n2c(N)cc(=O)nc2SCC(=O)N2CCN(c3ccccc3)CC2)cc1,9,64*,66*,-30,-22,-30%,9%
Cc1ccc2occ(CN3CCN(c4ccccc4)CC3)c(=O)c2c1,13,67*,13,.,-2,-5%,25%
CC[n+]1c(-c2ccc(C)cc2)csc1Nc1c(C)n(C)n(-c2ccccc2)c1=O,3,52*,66*,-16,-41,1%,24%
Nc1nc2ccccc2n1/N=C/c1ccc([N+](=O)[O-])s1,0,14,1,22,10,?,-2%
O=C(C1CCN(c2nnc(N3CCCC3=O)s2)CC1)N1CCN(Cc2ccc3c(c2)OCO3)CC1,3,1,57*,-5,4,1%,26%

# High-throughput results: PubChem BioAssay, National Center for Advancing Translational Sciences (NCATS)
